# Measured values as given in ChEMBL document CHEMBL4808148, “HDAC6 screening dataset using tau-based substrate in an enzymatic assay yields selective inhibitors and activators” (2021).
# Values joined by “and” are separate entries in the source; they are usually repeats but may differ in a detail not shown here. Identical values can stand only once. The campaign covered roughly 5,600 compounds. About 390 (7%) showed an effect of 50% or more. Only a selection was taken, and strong results are over-represented in it overall. Starred links: 1 amine or outer side, 2 acyl side, 3 side chain; linkers in the order of their positions; H or OH if unused. Positions of bridges follow the written chain, without caps; N, C: chain ends. Non-standard residues stand in square brackets, D forms with d. Residues, ends and D or L forms follow the SMILES beside them. Chains are numbered I, II in the order given. Actinocin(9to1) = Cc1c2oc3c(C)ccc(C(=O)[*:1])c3nc-2c(C(=O)[*:2])c(N)c1=O; NMeV = CN[C@H](C(=O)O)C(C)C; Sar = CNCC(=O)O
# Target: T1, Protein deacetylase HDAC6 (Homo sapiens) (UniProt Q9UBN7)
# T1 sequence (whole entry): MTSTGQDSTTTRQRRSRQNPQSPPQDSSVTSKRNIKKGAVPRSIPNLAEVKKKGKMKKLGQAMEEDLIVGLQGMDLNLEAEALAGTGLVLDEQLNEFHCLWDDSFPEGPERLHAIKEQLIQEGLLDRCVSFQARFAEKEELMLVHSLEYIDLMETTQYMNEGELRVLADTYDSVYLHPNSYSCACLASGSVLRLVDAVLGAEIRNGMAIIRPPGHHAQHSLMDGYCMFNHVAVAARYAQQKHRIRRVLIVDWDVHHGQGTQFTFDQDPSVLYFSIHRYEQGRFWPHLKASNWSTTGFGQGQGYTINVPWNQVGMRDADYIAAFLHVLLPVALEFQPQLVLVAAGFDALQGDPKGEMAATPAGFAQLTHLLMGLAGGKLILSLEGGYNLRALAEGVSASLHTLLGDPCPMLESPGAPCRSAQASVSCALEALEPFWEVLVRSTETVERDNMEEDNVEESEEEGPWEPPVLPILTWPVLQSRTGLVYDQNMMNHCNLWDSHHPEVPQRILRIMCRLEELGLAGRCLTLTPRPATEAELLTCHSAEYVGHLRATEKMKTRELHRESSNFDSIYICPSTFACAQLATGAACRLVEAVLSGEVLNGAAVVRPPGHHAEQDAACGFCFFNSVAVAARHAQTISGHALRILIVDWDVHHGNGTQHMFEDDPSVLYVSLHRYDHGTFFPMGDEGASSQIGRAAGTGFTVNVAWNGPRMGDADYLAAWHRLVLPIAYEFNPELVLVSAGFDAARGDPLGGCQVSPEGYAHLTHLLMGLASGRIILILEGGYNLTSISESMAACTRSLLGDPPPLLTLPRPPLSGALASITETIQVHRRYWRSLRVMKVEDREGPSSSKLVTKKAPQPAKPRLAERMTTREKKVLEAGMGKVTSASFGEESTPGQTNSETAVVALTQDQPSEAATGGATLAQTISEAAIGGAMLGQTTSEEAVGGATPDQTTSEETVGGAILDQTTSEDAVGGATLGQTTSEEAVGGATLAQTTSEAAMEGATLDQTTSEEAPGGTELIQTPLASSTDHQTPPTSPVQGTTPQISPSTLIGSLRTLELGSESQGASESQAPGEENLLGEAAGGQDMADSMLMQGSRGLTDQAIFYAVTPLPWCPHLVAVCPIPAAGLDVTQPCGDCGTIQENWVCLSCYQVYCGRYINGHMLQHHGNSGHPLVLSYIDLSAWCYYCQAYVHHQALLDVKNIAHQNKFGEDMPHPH
# Conditions: at 10 µM
row,Structure (SMILES),inhibition
1,Nc1cc2c3ccccc3ccc2c2ccccc12,96%
2,O=C(O)CCc1c[nH]c2ccccc12,6.28%
3,"Cc1c2oc3c(C)ccc(C(=O)N[C@@H]4C(=O)N[C@@H](C(C)C)C(=O)N5CCC[C@H]5C(=O)N(C)CC(=O)N(C)[C@@H](C(C)C)C(=O)O[C@@H]4C)c3nc-2c(C(=O)N[C@@H]2C(=O)N[C@@H](C(C)C)C(=O)N3CCC[C@H]3C(=O)N(C)CC(=O)N(C)[C@@H](C(C)C)C(=O)O[C@@H]2C)c(N)c1=O (I: TVP[Sar][NMeV] / II: TVP[Sar][NMeV]; ester I:1-I:C, II:1-II:C; linker I:N-II:N via Actinocin(9to1))",21%
4,N[C@@H](CCNCc1ccc(Cl)cc1)C(=O)N1CCCCC1,0.96%
5,CN(CC[C@@H](Oc1ccc(-c2ccccc2)cc1)c1ccc(F)cc1)CC(=O)O,-3.28%
6,CC(C)(C)c1ccc(-c2nc3c(N4CCN(Cc5ccc6nccnc6c5)CC4)cccc3[nH]2)cc1,110%
7,CC(C)C(=O)c1ccc(O)c(O)c1,-4.84%
8,O=C1NCCc2[nH]c(-c3ccncc3)cc21,-2.78%
9,CCCCCCCCCCCCCCCC(=O)NCCO,7.03%
10,CNC(=O)[C@H]1O[C@@H](n2cnc3c(NCc4cccc(I)c4)ncnc32)[C@H](O)[C@@H]1O,9.22%
11,O=S(=O)(c1cccc2c(O)nccc12)N1CCCNCC1,9.53%
12,NC(=O)N/N=C/c1ccc(Oc2ccc(F)cc2)cc1,2.96%
13,CC(=O)OCC(=O)[C@@]1(O)CC[C@H]2[C@@H]3CCC4=CC(=O)C=C[C@]4(C)[C@@]3(F)[C@@H](O)C[C@@]21C,39.3%
14,C#CC1(O)CC[C@H]2[C@@H]3CCC4=CC(=O)CC[C@@H]4[C@H]3CC[C@@]21CC (some centres undefined),41%
15,C[N+](C)(C)NCCC(=O)[O-],17.8%
16,O=C1OC2(c3cc(I)c(O)c(I)c3Oc3c2cc(I)c(O)c3I)c2c(Cl)c(Cl)c(Cl)c(Cl)c21,69.2% and 74.6%
17,Oc1cccc(-c2c3nc(c(-c4cccc(O)c4)c4ccc([nH]4)c(-c4cccc(O)c4)c4nc(c(-c5cccc(O)c5)c5ccc2[nH]5)CC4)C=C3)c1,36.9%
18,Nc1nc(NC[C@H]2CC[C@H](CNS(=O)(=O)c3cccc4ccccc34)CC2)nc2ccccc12,9.28%
19,CCc1nc(-c2cccc(C)c2)c(-c2ccnc(NC(=O)c3ccccc3)c2)s1,15.3%
20,Cn1cnc([N+](=O)[O-])c1Sc1ncnc2[nH]cnc12,12.8%
21,O=C(O)C(=O)Cc1c[nH]c2ccccc12,20.3%
22,Cc1cn([C@H]2C=C[C@@H](CO)O2)c(=O)[nH]c1=O,102%
23,C[C@H](NC(=O)CNC(=O)c1cccc(Cl)c1)c1ccccc1,21.1%
24,C[C@@H]1C[C@H]2[C@@H]3CCC4=CC(=O)C=C[C@]4(C)[C@@]3(Cl)[C@@H](O)C[C@]2(C)[C@@]1(OC(=O)c1ccco1)C(=O)CCl,-2.71%

row,Structure (SMILES),inhibition
1,CN1c2ccccc2C(=O)N2CCc3c([nH]c4ccccc34)C21 (centres undefined),36.3%
2,Cc1cc(C)n(-c2cccc([C@H](CC(=O)O)CN3CC[C@@H](CCc4ccc5c(n4)NCCC5)C3)c2)n1,-4.01%
3,COc1ccc2[nH]c(-c3ccccc3)c(CCNC(C)=O)c2c1,9.99%
4,CC(C)=CCC/C(C)=C/CC/C(C)=C/CSc1ccccc1C(N)=O,-0.26%
5,CN1CCCC(CC2c3ccccc3Sc3ccccc32)C1 (centres undefined),34.4%
6,N#Cc1c(N)nc(SCc2ncc[nH]2)c(C#N)c1-c1ccc(O)cc1,54.7%
7,COc1c(Nc2ccc(S(C)(=O)=O)nc2C)ncnc1OC1CCN(C(=O)OC(C)C)CC1,42.5%
8,CCOC(=O)C1=CCCC[C@H]1S(=O)(=O)Nc1ccc(F)cc1Cl,-6.94%
9,CC(C)(Sc1ccc(CCN(CCCCC2CCCCC2)C(=O)NC2CCCCC2)cc1)C(=O)O,10.4%
10,COC(=O)c1ccccc1O,25.3%
11,O=C1C[C@@H](c2ccccc2)Oc2cc(O)cc(O)c21,50.7%
12,C1CCN2C[C@H]3C[C@H](CN4CCCC[C@@H]34)[C@H]2C1,30.9%
13,Cc1onc(-c2c(Cl)cccc2Cl)c1C(=O)N[C@@H]1C(=O)N([C@@H](C(=O)O)C(C)(C)C)[C@@H]1S,-9.26%
14,CN(Cc1ccc(C(C)(C)C)cc1)Cc1cccc2ccccc12,2.21%
15,CCCn1c(=O)[nH]c2nc(-c3ccc(S(=O)(=O)N4CCN(c5ccc(Cl)cc5)CC4)cc3)[nH]c2c1=O,3.66%
16,CC/C=C(\C(=O)N[C@@H]1C(=O)N2C(C(=O)OCOC(=O)C(C)(C)C)=C(COC(N)=O)CS[C@H]12)c1csc(N)n1,4.66%
17,C=C1/C(=C\C=C2/CCC[C@]3(C)[C@@H]([C@H](C)/C=C/[C@@H](O)C4CC4)CC[C@@H]23)C[C@@H](O)C[C@@H]1O,1.78%
18,Fc1ccc(CNc2ncnc3ccc(F)cc23)cc1,-3.85%
19,CS(=O)(=O)c1ccc(-c2cc(Br)sc2-c2ccc(F)cc2)cc1,-5.78%
20,O=C1NC(=O)/C(=C/c2ccc(-c3ccc(F)cc3O)o2)S1,90.4%
21,O=C(N[C@@H]1CC[C@@H](c2cccc(F)c2F)CN(CC(F)(F)F)C1=O)N1CCC(n2c(=O)[nH]c3ncccc32)CC1,21.5%
22,O=C(c1ccc(F)cc1)N1CCC[C@H](c2nc(-c3ccc(F)cc3)no2)C1,10.8%
23,Cc1noc(-c2ccc(-c3ccc(CC(=O)O)cc3)cc2)c1NC(=O)O[C@H](C)c1ccccc1,15.4%
24,C/C=C(/C(=C/C)c1ccc(O)cc1)c1ccc(O)cc1,0.77%

row,Structure (SMILES),inhibition
1,c1ccc2sc(SN3CCOCC3)nc2c1,58.2%
2,CC(=O)Oc1ccccc1C(=O)Oc1ccccc1C(=O)O,41%
3,COc1cc(N2CCC(N(C)C)CC2)ccc1Nc1ncc(Cl)c(Nc2ccccc2P(C)(C)=O)n1,3.02%
4,Cc1ccsc1C(=CCCN1CCC[C@@H](C(=O)O)C1)c1sccc1C,20.9%
5,CN1CCN(C(=O)c2nc3ccc(Cl)cc3[nH]2)CC1,16.2%
6,O=C(c1ccc(-c2ccc(Cl)cc2)o1)N(Cc1ccccn1)c1ccc(N2CCNCC2)cc1,9.26%
7,O=C1N=C(NCc2cccs2)S/C1=C\c1ccc2ncccc2c1,68.2%
8,NC(=O)C1=CN([C@@H]2O[C@H](COP(=O)(O)OP(=O)(O)OC[C@H]3O[C@@H](n4cnc5c(N)ncnc54)[C@H](OP(=O)(O)O)[C@@H]3O)[C@@H](O)[C@H]2O)C=CC1,28.1%
9,Nc1nccc2c1ncn2[C@@H]1C=C(CO)[C@@H](O)[C@H]1O,-4.17%
10,O[C@@H]1CO[C@H]2[C@@H]1OC[C@@H]2O,0.18%
11,O=C(/C=C/C=C/c1ccc2c(c1)OCO2)N1CCCCC1,115%
12,CC(C)[C@H](C(=O)Nc1ccc(C(=O)NO)cc1)c1ccccc1,101%
13,C[C@@H]1CN(Cc2ncccn2)C[C@H]1c1nc2c(cnn2C2CCOCC2)c(=O)[nH]1,-2.24%
14,O=C(Nc1ccc(Cl)cc1)Nc1cccc(-c2cccc(N3CCCC3)n2)c1,20.6%
15,COC(=O)Nc1ccc2[nH]cc(CCNC(C)=O)c2c1,44.5%
16,Cc1nn(C)c2c1C(c1ccc(C(F)(F)F)cc1)C(C#N)=C(N)O2 (centres undefined),27.3%
17,Nc1ncnc2c1ncn2[C@H]1CC[C@@H](CO)O1,46%
18,COC(=O)CC1CC(c2ccc(O)cc2)=NO1 (centres undefined),96.7%
19,NC(=O)C[C@H](N)C(=O)O,16.2%
20,N#CC(c1ccnc(OCc2ccc(CN3CCOCC3)cc2)n1)c1nc2ccccc2s1 (centres undefined),73.7%
21,CCCCCCCC/C=C\CCCCCCCC(=O)N[C@@H](CO)Cc1ccc(O)cc1,27.9%
22,C=C[C@@H]1C[C@]1(NC(=O)[C@@H]1C[C@@H]2CN1C(=O)[C@H](C(C)(C)C)NC(=O)O[C@@H]1C[C@H]1CCCCCc1nc3ccc(OC)cc3nc1O2)C(=O)NS(=O)(=O)C1CC1,0.36%
23,CCOC(=O)c1cc2ccc(O)cc2oc1=O,55.9%
24,C[n+]1cccc(C(=O)[O-])c1,7.12%

row,Structure (SMILES),inhibition
1,CCCc1c(OCC(O)COc2ccc3c(=O)cc(C(=O)O)oc3c2CCC)ccc(C(C)=O)c1O (centres undefined),22.7%
2,Cc1nc2ccc(Oc3ccc(F)cc3)cc2c(=O)n1C[C@H]1CCCN(C(C)C)C1,7.87%
3,C[C@H](NCc1ccc(OCc2ccccc2F)cc1)C(N)=O,69.4%
4,NC(=O)Nc1sc(-c2ccc(F)cc2)cc1C(N)=O,81.4%
5,COc1ccccc1S(=O)(=O)Nc1ccc2c(c1)CN(C)C(=O)N2,-9.44%
6,CCN(CC)CCCN(c1ccccc1)C1Cc2ccccc2C1,9.47%
7,Cc1cc(O)c(C(=O)N[C@@H](C(=O)N[C@@H]2C(=O)N3C(C(=O)O)=C(CSc4nnnn4C)CS[C@H]23)c2ccc(O)cc2)cn1,29%
8,COc1cccc(-c2ccc(NC(=O)C3=C(C(=O)O)CCC3)c(F)c2)c1,43.2%
9,COc1ccc(C(=O)N2CCCc3cc(C4=NNC(=O)SC4C)ccc32)cc1OC (centres undefined),7.12%
10,OC[C@H]1O[C@@H]2O[C@H]3[C@H](O)[C@@H](O)[C@@H](O[C@H]4[C@H](O)[C@@H](O)[C@@H](O[C@H]5[C@H](O)[C@@H](O)[C@@H](O[C@H]6[C@H](O)[C@@H](O)[C@@H](O[C@H]7[C@H](O)[C@@H](O)[C@@H](O[C@H]8[C@H](O)[C@@H](O)[C@@H](O[C@H]1[C@H](O)[C@H]2O)O[C@@H]8CO)O[C@@H]7CO)O[C@@H]6CO)O[C@@H]5CO)O[C@@H]4CO)O[C@@H]3CO,-4.02%
11,CCN(CC)CCOC(=O)C1(c2ccccc2)CCCC1,12.3%
12,Cc1nc(C)c(C)nc1C,-3.53%
13,C#C[C@]1(O)CC[C@H]2[C@@H]3CCC4=CC(=O)CC[C@@H]4[C@H]3CC[C@@]21CC,-8.51%
14,CN(Cc1ccccc1)C(=O)[C@H](Cc1ccc2ccccc2c1)NC(=O)[C@@H]1C[C@@H](O)CN1C(=O)c1cn(C)c2ccccc12,84.1%
15,CN(C)Cc1c(C(=O)NCCOc2ccc(C(=O)NO)cc2)oc2ccccc12,102%
16,Nc1nc(N)c2nc(-c3cccc(O)c3)cnc2n1,88.7%
17,COc1cc(C=O)ccc1O,-4.44%
18,CCOc1ccc(NC(C)=O)cc1,-4.35%
19,O=C(Nc1ccccc1)c1cc([N+](=O)[O-])ccc1Cl,-6.48%
20,CCOC(=O)Nc1ccc2c(c1)N(C(=O)CCN1CCOCC1)c1ccccc1S2,-0.7%
21,CC(=O)Oc1ccccc1C(=O)Oc1cccc(CO[N+](=O)[O-])c1,48.1%
22,OCCN1CCN(CCCN2c3ccccc3Sc3ccc(Cl)cc32)CC1,36.5%
